Results from PubChem BioAssay (NCATS).
Results filed as inconclusive are left out. Entries that show only a call come without a potency. Calls of active or inactive are those of the source. The call rests on the fitted dose curve; in most records, active means well fitted cell-killing curve with a large enough effect; inconclusive means small, poorly fitted or top-dose-only effect, or effect the other way; inactive means no such curve, though single readings can be large or run the other way.

Experiment: Quantitative High-Throughput drug screen in 47 multiple myeloma cell lines against the NCATS MIPE library collection: LP1_DSMZ cell viability assay (AID 1918982); further: nearly all actives have a fitted effect of over 35% in size
Conditions: LP1 myeloma viability, CellTiter-Glo ATP luminescence, 48 h; series mostly up to 45.8 µM
Excerpt: PI: Beverly A. Mock Ph.D.
Laboratory of Cancer Biology and Genetics,
Center for Cancer Research, National Cancer Institute,
National Institute of Health, Bethesda, Maryland
Drug resistance and disease progression are common in multiple myeloma (MM) patients, underscoring the need for new therapeutic combinations. […] We hypothesized that effective combinations would reduce MYC expression and enhance p16 activity. […] These preclinical data identify potentially useful drug combinations for evaluation in drug-resistant MM and reveal potential mechanisms of combined drug sensitivity.
Described herein is the primary MIPE qHTS used to cherrypick compounds. Validated compounds were then further tested for potential synergistic activiy.
[1] Peat TJ, Gaikwad SM, Dubois W, Gyabaah-Kessie N, Zhang S, Gorjifard S, Phyo Z, Andres M, Hughitt VK, Simpson RM, Miller MA, Girvin AT, Taylor A, Williams D, D'Antonio N, Zhang Y, Rajagopalan A, Flietner E, Wilson K, Zhang X, Shinn P, Klumpp-Thomas C, McKnight C, Itkin Z, Chen L, Kazandijian D, Zhang J, Michalowski AM, Simmons JK, Keats J, Thomas CJ, Mock BA. Drug combinations identified by high-throughput screening promote cell cycle transition and upregulate Smad pathways in myeloma. Cancer Lett. 2023 Aug 1;568:216284. doi: 10.1016/j.canlet.2023.216284. Epub 2023 Jun 24. PMID: 37356470; PMCID: PMC10408729.
SEQUENCE No. (e.g., 1, 2, 3, etc.); […] (e.g., Cells, Incubation, Reagent, etc.); VALUE and DESCRIPTION.
1; Cells; 5 uL; white, solid bottom 1536-well Greiner assay plate.
2; Compounds; 23 nL; Kalypsis pin tool (Wako USA) equipped with a 1536-well pin head to transfer to the assay plates.
3; Incubation; 48 hours; 37C incubation.
4; Reagent;5uL; CellTiter Glo (Promega).
5; Detector; 425V; Luminescence; Viewlux PerkinElmer.
NOTES (numbers refer to Sequence numbers above)
1. The cell-based screening methods employed in this study were like those previously published. Briefly, the corresponding myeloma cell lines were screened in 1,536-well plates with 500 cells, 5-uL per well for inhibition of cell viability (assessed by measuring ATP levels with CellTiterGlo).
2. NCATS MIPE 4.0 library of approved and investigational drugs were added using the Kalypsis pin tool. Wells treated with DMSO only for 100% viability and media only for 0% viability were used as controls.
3. The assay plates were covered and incubated for 48 hours in a 37C, 5% CO2 incubator with controlled humidity.
4. After 48 hours, CellTilter-GloTM luminescent substrate mix (Promega) reagent was added to the assay plate and plates we incubated for 5 min at room temperature.
5. Signal was measured as median relative luminescence units on a ViewLux (PerkinElmer) multiplate reader.
[1] Heske CM, Davis MI, Baumgart JT, Wilson K, Gormally MV, Chen L, Zhang X, Ceribelli M, Duveau DY, Guha R, Ferrer M, Arnaldez FI, Ji J, Tran HL, Zhang Y, Mendoza A, Helman LJ, Thomas CJ. Matrix Screen Identifies Synergistic Combination of PARP Inhibitors and Nicotinamide Phosphoribosyltransferase (NAMPT) Inhibitors in Ewing Sarcoma. Clin Cancer Res. 2017 Dec 1;23(23):7301-7311. doi: 10.1158/1078-0432.CCR-17-1121. Epub 2017 Sep 12. PMID: 28899971; PMCID: PMC6636827.
Potency means the concentration at half of the fitted maximal effect.

Q: With `COc1ccc(CC2NCCc3cc(OC)c(OC)cc32)cc1OC` (stereo not given) as the compound, how does the Potency read?
A: inactive

Q: For `CC1=NN=C(c2ccc(N)cc2)c2cc3c(cc2C1)OCO3`, which Potency is on record?
A: inactive

Q: For `O=C(Oc1ccc([N+](=O)[O-])cc1)N1CCC(C(O)(c2ccc3c(c2)OCO3)c2ccc3c(c2)OCO3)CC1`, which Potency is on record?
A: inactive

Q: Which Potency does the source give for `C[C@@]12OC(=O)[C@]1([C@@H](O)[C@@H]1C=CCCC1)NC(=O)[C@H]2CCCl` here?
A: 0.0166 µM (active)

Q: With `CC(=Cc1csc(C)n1)[C@@H]1C[C@H]2O[C@@H]2CCC[C@H](C)[C@@H](O)[C@@H](C)C(=O)C(C)(C)[C@@H](O)CC(=O)O1` as the compound, how does the Potency read?
A: inactive

Q: Which Potency does the source give for `O=c1[nH]c2ccccc2n1C1CCN(Cc2ccc(-c3[nH]c4cc5ncnc5cc4nc3-c3ccccc3)cc2)CC1` here?
A: 20.9 µM (active)

Q: For `O=c1[nH]c2ccc(Cl)cc2c(N[C@@H]2CN3CCC2CC3)c1-c1nc2ccccc2[nH]1`, which Potency is on record?
A: 3.32 µM (active)

Q: Which Potency does the source give for `Cc1nc(-c2ccc(-c3ccc(C(=O)N4CCc5cc6c(cc54)C4(CCN(C)CC4)CO6)cc3)c(C)c2)no1` here?
A: inactive

Q: With `CN(C)NC(=O)CCC(=O)O` as the compound, how does the Potency read?
A: inactive

Q: For `c1ccc(CCCN2CCN(CCOC(c3ccccc3)c3ccccc3)CC2)cc1`, which Potency is on record?
A: 20.9 µM (active)

Q: For `CCCCCC[C@H]1C(=O)O[C@H](C)[C@H](NC(=O)c2cccc(NC=O)c2O)C(=O)O[C@@H](C)[C@@H]1OC(=O)CC(C)C`, which Potency is on record?
A: 0.059 µM (active)

Q: For `CN1CCN(c2ccc([N+](=O)[O-])c3no[n+]([O-])c23)CC1`, which Potency is on record?
A: 18.7 µM (active)

Q: With `C[C@@H]1CC[C@@]2(OC1)O[C@H]1C[C@H]3[C@@H]4CC=C5C[C@@H](O[C@@H]6O[C@H](CO)[C@@H](O[C@@H]7O[C@@H](C)[C@H](O)[C@@H](O)[C@@H]7O)[C@H](O)[C@@H]6O[C@@H]6O[C@@H](C)[C@H](O)[C@@H](O)[C@@H]6O)CC[C@]5(C)[C@@H]4CC[C@]3(C)[C@@H]1[C@H]2C` as the compound, how does the Potency read?
A: 2.96 µM (active)

Q: For `COc1cccc2c1[C@]13CCN(CC4CC4)[C@H](C2)[C@]1(OC)CCC(=O)C3`, which Potency is on record?
A: inactive

Q: For `COc1cc2cc(c1Cl)N(C)C(=O)C[C@H](OC(=O)C(C)C)[C@]1(C)O[C@H]1[C@H](C)[C@@H]1C[C@@](O)(NC(=O)O1)[C@H](OC)C=CC=C(C)C2`, which Potency is on record?
A: inactive

Q: Which Potency does the source give for `CC(N[C@H]1C[C@H]1c1ccccc1)c1ccc2c(c1)OCCO2` (stereo not given in full) here?
A: inactive

Q: With `C[C@]12CCC(=O)C(O)=C1CC[C@@H]1[C@H]3CCC(=O)[C@@]3(C)CC[C@@H]12` as the compound, how does the Potency read?
A: inactive

Q: For `CN1[C@H]2CC(O)C[C@H]1[C@H]1O[C@H]12` (stereo not given in full), which Potency is on record?
A: 18.7 µM (active)

Q: With `COC(=O)[C@@H](N)CCCN=C(N)N[N+](=O)[O-]` as the compound, how does the Potency read?
A: inactive

Q: With `CC1=C(O)C(=O)C=C2C1=CC=C1[C@@]2(C)CC[C@@]2(C)[C@@H]3C[C@](C)(C(=O)O)CC[C@]3(C)CC[C@]12C` as the compound, how does the Potency read?
A: 0.833 µM (active)

Q: For `O=[N+]([O-])c1ncc[nH]1`, which Potency is on record?
A: inactive

Q: Which Potency does the source give for `CC(C)[C@]12O[C@@H]1[C@@H]1O[C@]13[C@]1(O[C@H]1C[C@@H]1C4=C(CC[C@@]13C)C(=O)OC4)[C@H]2O` here?
A: inactive

Q: For `CCN(CC)C(=O)c1ccc(C2=CC3(CCNCC3)Oc3cccc(O)c32)cc1`, which Potency is on record?
A: inactive

Q: With `O=C1C=CC[C@@H]2[C@H]3CCCN4CCC[C@@H](CN12)[C@@H]34` as the compound, how does the Potency read?
A: inactive

Q: With `CC[C@@H](C(N)=O)N1CCCC1=O` as the compound, how does the Potency read?
A: inactive

Q: With `COc1ccc2c(c1)[C@]13CCCCC1C(C2)N(C)CC3` (stereo not given in full) as the compound, how does the Potency read?
A: inactive

Q: Which Potency does the source give for `CC(O)=C(C#N)C(=O)Nc1cc(Br)ccc1Br` here?
A: inactive

Q: With `CN(C)[C@@H]1C(=O)C(C(N)=O)=C(O)[C@@]2(O)C(=O)C3=C(O)c4c(O)cccc4[C@@](C)(O)[C@H]3[C@H](O)[C@@H]12` as the compound, how does the Potency read?
A: inactive

Q: For `CC(C)N(CCNC(=O)CN1CCCC1=O)C(C)C`, which Potency is on record?
A: inactive

Q: Which Potency does the source give for `CC(=O)N(C)c1cccc(-c2ccnc3c(C(=O)c4cccs4)cnn23)c1` here?
A: inactive

Q: For `CC(C)(C)c1cc(C=C(C#N)C#N)cc(Br)c1O`, which Potency is on record?
A: 23.5 µM (active)

Q: For `CCCN1CCO[C@@H]2c3cc(O)ccc3OC[C@@H]21`, which Potency is on record?
A: 20.9 µM (active)

Q: Which Potency does the source give for `CCOC(=O)Nc1ccc(NCc2ccc(F)cc2)cc1N` here?
A: inactive

Q: For `CCN1C[C@]2(OC(=O)c3ccccc3NC(C)=O)CC[C@H](OC)[C@@]34[C@H]5CC6[C@@H](OC)C[C@](O)(C(C[C@@H]23)[C@@H]14)[C@@]5(O)[C@@H]6OC`, which Potency is on record?
A: inactive

Q: With `CCc1c(C(=O)C(N)=O)c2c(OCC(=O)O)cccc2n1Cc1ccccc1` as the compound, how does the Potency read?
A: inactive

Q: For `O=C(Nc1ccncc1)C(=O)c1cn(Cc2ccc(Cl)cc2)c2ccccc12`, which Potency is on record?
A: 0.0935 µM (active)

Q: With `O=S(=O)(F)Cc1ccccc1` as the compound, how does the Potency read?
A: inactive

Q: Which Potency does the source give for `CC1(N2CCC(n3c([C@@H]4CCCNC4)nc4ccccc43)CC2)CCCCCCC1` here?
A: 23.5 µM (active)

Q: For `NC1CC1c1ccccc1` (stereo not given), which Potency is on record?
A: inactive

Q: With `CC=C(C)C(=O)O[C@H]1C(C)=C2[C@@H]3OC(=O)[C@@](C)(O)[C@@]3(O)[C@@H](OC(=O)CCC)C[C@](C)(OC(C)=O)[C@@H]2[C@@H]1OC(=O)CCCCCCC` as the compound, how does the Potency read?
A: 0.0296 µM (active)
